Only some compounds are listed: those with a hit (about 17% of all), similar ones and a draw of the others.
DT40 TDP1 CPT: DT40-hTDP1 cell growth loss with CPT | chicken DT40 Tdp1-/-;hTDP1 cells + 20 nM CPT, ATP luminescence, 48 h | AID 686979 | Potency, µM (series often up to 46.2 µM), for the others: top-dose activity change, negative = growth inhibition, hits mostly inhibitors | 420,000 compounds, 12% hits; further: on the % scale 0 is the no-effect control and ±100 the full control effect; nearly all actives have a fitted effect of over 55% in size
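Chicken DT40 Tdp1-/- cells complemented with human TDP1, 400 cells/well, exposed to compounds plus 20 nM camptothecin for at least 48 h at 37 C; viability read as ATP content by CellTiter-Glo luminescence.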
TDP1 cell noCPT: qHTS for Inhibitors of human tyrosyl-DNA phosphodiesterase 1 (TDP1): qHTS in cells in absence of CPT; DT40 Tdp1-/- hTDP1 cells, no CPT, ATP luminescence, 48 h; Potency, µM (titrated, usually from 46.2 µM), for inactives: at the top dose activity change, negative = growth inhibition, actives largely listed as inhibitors; 420,000 compounds, 15% hits; AID 686978, 2013; further: on the % scale 0 is the no-effect control and ±100 the full control effect; nearly all actives have a fitted effect of over 55% in size
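Seeded 400 DT40-hTDP1 cells/well (vehicle DMSO, no 20 nM CPT); pinned compounds; ≥48 hr at 37 °C; CellTiter-Glo luminescence as viability measure.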
TDP1 block: TDP1 (human) enzyme inhibition; 350,000 compounds, 0.28% hits; AID 485290; Potency, µM (titrated, usually from 130 µM), without a hit: at the highest dose activity change, negative = inhibition, hits mostly inhibitors; recombinant TDP1, AlphaScreen DNA substrate cleavage; further: on the % scale 0 is the no-effect control and ±100 the full control effect; nearly all actives have a fitted effect of over 40% in size
Target sequence (Q9NUW8 whole entry, looked up): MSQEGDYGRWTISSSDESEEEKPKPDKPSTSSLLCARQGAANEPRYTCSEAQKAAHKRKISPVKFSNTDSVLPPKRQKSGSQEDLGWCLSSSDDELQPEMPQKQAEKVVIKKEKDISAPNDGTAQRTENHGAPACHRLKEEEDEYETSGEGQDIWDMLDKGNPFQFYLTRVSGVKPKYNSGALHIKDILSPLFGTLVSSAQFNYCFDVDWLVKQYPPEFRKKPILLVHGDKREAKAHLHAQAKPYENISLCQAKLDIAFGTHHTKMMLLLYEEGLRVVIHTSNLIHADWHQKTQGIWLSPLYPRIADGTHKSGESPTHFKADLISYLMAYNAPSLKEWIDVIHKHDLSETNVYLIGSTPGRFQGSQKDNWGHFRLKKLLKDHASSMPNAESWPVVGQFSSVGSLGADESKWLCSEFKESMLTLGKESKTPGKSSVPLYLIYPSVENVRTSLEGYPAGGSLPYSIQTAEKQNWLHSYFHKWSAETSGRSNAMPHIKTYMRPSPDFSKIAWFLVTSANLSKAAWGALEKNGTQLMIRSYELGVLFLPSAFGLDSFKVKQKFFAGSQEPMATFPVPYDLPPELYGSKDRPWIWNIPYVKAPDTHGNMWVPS
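Signal: AlphaScreen proximity between streptavidin donor and anti-FITC acceptor beads on intact substrate. Reaction: Tdp1 1 nM, substrate 15 nM final, 5 min RT after 15 min compound preincubation.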
ClpP mod: qHTS Assay for Activators of ClpP. ATP-dependent Clp protease proteolytic subunit (Bacillus subtilis (strain 168)), P80244. purified B. subtilis ClpP, FRET peptide cleavage, 20 min. Potency, µM (series often up to 57.5 µM), inactives show at the highest dose activity change, negative = active. 340,000 compounds, 1.9% hits; active means well fitted falling curve with a large enough effect; inconclusive means small, poorly fitted or top-dose-only effect; inactive means no such curve, though single readings can be large or run the other way; further: the source files actives as falling curves though it sought activators and does not explain the sign; nearly all actives have a fitted effect of over 65% in size
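Buffer: 100 mM Tris/HCl pH8, 100 mM KCl, 0.05% low protease BSA, 2.5% glycerol, 0.01% Tween-20. ClpP 10 microg/mL final; 20 min RT; delta FRET normalized to ADEP and DMSO controls.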
An asterisk follows results filed as active; ? = inconclusive; nt = no result given; ! = a repeat was not active; [ ] = remark or other dose. Unless noted, the call rests on the fitted dose curve; in most records, active means well fitted curve in the direction sought with a large enough effect; inconclusive means small, poorly fitted or top-dose-only effect, or another doubt; inactive means no such curve, though single readings can be large; an effect the other way counts as inactive or inconclusive. Potency means the concentration at half of the fitted maximal effect.

SMILES | DT40 TDP1 CPT | TDP1 cell noCPT | TDP1 block | ClpP mod
N#CC(=Cc1ccccn1)c1nc(-c2ccc(Cl)cc2)cs1 | ? | ? | nt | 25µM*
CCS(=O)(=O)Nc1ccc(C2=NN(C(=O)c3ccco3)C(c3ccco3)C2)cc1 (stereo not drawn) | 4.6µM* | 4.1µM* | 2% | -4%
CC(C)(C)c1cc(-c2n[nH]c(=S)n2-c2ccccc2F)n[nH]1 | -2% | 2% | nt | nt
CN(C)CCN(Cc1ccco1)c1ccccn1 | 20% | -2% | nt | nt
Cc1ccc(/C(=C\CN2CCCC2)c2cccc(/C=C/C(=O)O)n2)cc1 | -6% | -7% | nt | nt
COC1CCCN(C(=O)c2ccc3oc(Cc4ccc(Cl)cc4)nc3c2)C1 (stereo not drawn) | -17% | ? | 4% | 1%
COc1cc(OC)c(OC)cc1/C=C1\CCC/C(=C\c2cc(OC)c(OC)cc2OC)C1=O | ? | 23µM* | nt | nt
COc1cccc(/C=C/C(=O)c2ccc[nH]2)c1 | ? | ? | 7% | 1%
C[n+]1ccccc1/C=C/c1ccc2ncccc2c1 | 5% | 1% | nt | -17%
Cc1cccc(/C(N)=N/OC(=O)c2cccc3ccccc23)c1 | nt | nt | -11% | nt
Cc1ccc(NC(=O)Cn2c(=O)n(CC3CCC(C(=O)NC(C)C)CC3)c(=O)c3sccc32)cc1 (stereo not drawn) | ? | ? | 1% | -2%
COc1ccc(S(=O)(=O)N(C)CC(=O)NC2CCCCC2)cc1Cl | -1% | -8% | 5% | -3%
COc1ccccc1-c1cnc(C(O)c2ccc(Cl)cc2C)[nH]1 (stereo not drawn) | ? | 18µM* | nt | -6%
CCC(=O)N1CC2(CC(c3cccc(NC(=O)COc4ccc(Cl)cc4)c3)=NO2)C[C@@H]1C(N)=O (stereo partly drawn) | nt | nt | 4% | nt
O=C(COC(=O)c1ccccc1C(=O)c1ccc(Cl)c([N+](=O)[O-])c1)NC1CCCCCC1 | ? | 23µM* | 8% | 1%
CCCOC(=O)CSc1nnc(-c2ccccc2)o1 | nt | nt | -2% | 0%
O=C(Nc1ccccn1)c1ccc(Cl)c(S(=O)(=O)N2CCc3ccccc32)c1 | 16µM* | ? | 1% | -1%
CCCCCCCCCCCCCC(=O)NO | ? | ? | nt | -3%
COC(=O)Cn1c(CN2CCN(c3ccc(F)cc3)CC2)nc2c1c(=O)n(C)c(=O)n2C | 2.3µM* | 1.8µM* | 1% | 0%
COc1cc(CN2CCN(Cc3ccc(C(F)(F)F)cc3)CC2)cc(OC)c1OC | 23µM* | 21µM* | nt | 0%
COC1(OC)C(/C=C/c2ccc(C)cc2)C(C#N)(C#N)C1(OC)OC (stereo not drawn) | ? | ? | nt | 32µM*
O=C(Oc1ccc(Cl)c2cccnc12)N1CCOCC1 | -1% | -11% | 0% | 32µM*
Oc1c(C(Nc2nccs2)c2ccc(C(F)(F)F)cc2)ccc2cccnc12 (stereo not drawn) | ? | ? | 3% | nt
O=C(C[C@@H]1C[C@H]2c3cc(NC(=O)Nc4ccccc4F)ccc3O[C@H]2[C@H](CO)O1)NCC(F)(F)F | -2% | -24% | nt | -4%
COc1ccccc1/C=C/c1nc2ccc(OC(C)=O)cc2c(=O)o1 | 6% | -1% | nt | -19%
SMILES | DT40 TDP1 CPT | TDP1 cell noCPT | TDP1 block | ClpP mod
Brc1cccc(-c2nn(-c3ccccc3)c3c2cnc2cc4c(cc23)OCO4)c1 | -1% | -4% | 0% | -2%
O=C(CSc1oc(-c2ccco2)nc1S(=O)(=O)c1ccc(Br)cc1)c1ccccc1 | ? | ? | 9% | -4%
CC(C)(C)C(=O)/C=C/Nc1ccccc1O | 12µM* | 13µM* | 4% | -1%
Cn1ccc2cc(S(=O)(=O)N3CCN(C(=O)Nc4cccc(F)c4)CC3)ccc21 | nt | nt | 1% | 2%
O=C(NCc1ccc2c(c1)OCO2)c1ccc(S(=O)(=O)N2CCCCC2)cc1 | -13% | -1% | -9% | 1%
COc1cccc(C2=NOC(C(=O)Nc3cccnc3Cl)C2)c1OC (stereo not drawn) | -4% | -16% | 0% | nt
O=C(NCC1CCCCC1)C1(CC2CC(c3cccc(Br)c3)=NO2)CCNCC1 (stereo not drawn) | 16µM* | 16µM* | nt | 4%
Cc1ccc(C(=O)OC(C)C(=O)NC2CCCCC2)cc1S(=O)(=O)N1CCCCC1 (stereo not drawn) | ? | ? | -9%[56.1 µM] | -1%
CC(C)(C)NC(=O)c1ccc2nsnc2c1 | 4% | -1% | 5% | -5%
COc1ccccc1CC(=O)N1CCN(c2cccc(Cl)c2)CC1 | -13% | -28% | nt | -1%
COc1cc(-c2nnc(-c3cc(OC)c(OC)c(OC)c3)o2)cc(OC)c1OC | 1.8µM* | 2.1µM* | 7% | 25µM*
Cc1ccc(C)c(N2C(=O)N(Cc3ccccc3C)c3ccccc3S2(=O)=O)c1 | 18µM* | 29µM* | -2% | -4%
Cc1cc(C)c2[nH]c(=O)c(C(c3nnnn3CC3CCCO3)N3CCCC(C)C3)cc2c1 (stereo not drawn) | 18µM* | ? | -4% | -12%
CCN1CCN(C(=O)c2cc(COc3c(C)cccc3C)on2)CC1 | -25% | -14% | 3% | 1%
CCOc1ccc2nc(NC(=O)c3nc(SCc4ccccc4F)ncc3Cl)sc2c1 | -26% | ? | -7% | 1%
COC(=O)[C@@H]1OC(c2ccccc2)O[C@H]1C(=O)OC | nt | nt | 7% | nt
c1ccc(CN2CCN(c3nc(-c4ccccc4)nc(-n4ccnc4)n3)CC2)cc1 | 16µM* | 18µM* | 6% | 0%
Cc1ccc(Cl)cc1Nc1nn2c(=O)c3ccc(C(=O)N4CCCC(C)C4)cc3nc2s1 (stereo not drawn) | ? | ? | 1% | -11%
N#C/C(=C\c1ccc(-c2ccc([N+](=O)[O-])cc2)o1)C(=O)Nc1nc(-c2cccs2)cs1 | ? | ? | nt | -3%
Cc1cc(N2C(=O)c3ccccc3C2=O)n[nH]1 | nt | nt | 0% | nt
Cc1ccc(NC(=O)CCc2nc3cccnc3n2-c2ccccc2)cc1 | ? | ? | 6% | -2%
CN(CC(=O)Nc1cc(Cl)ccc1-n1cncn1)Cc1ccccc1N1CCOCC1 | 23µM* | ? | nt | 0%
Cc1cc(C)c(NC(=O)c2ccc3nc(C(C)C)oc3c2)c(C)c1 | ? | ? | 1% | -1%
CCCCNc1c(-c2ccc(OC)c(SC(C)CC)c2)nc2cc(C)ccn12 (stereo not drawn) | 16µM* | 15µM* | 6% | 27µM*!
O=C(Oc1ccc([N+](=O)[O-])cc1)c1cncc(Br)c1 | -19% | -16% | -5% | -3%
COc1ccccc1CNC(=O)C(CC(C)C)N1Cc2ccccc2C1=O (stereo not drawn) | 9.2µM* | 21µM* | -1% | -2%
O=C(Nc1ccc(F)cc1)C(c1ccnc2ccccc12)N1CCN(c2cccc(C(F)(F)F)n2)CC1 (stereo not drawn) | ? | 21µM* | nt | -6%
COc1ccccc1NC(=O)CSC(N)=O | ? | 21µM* | 7% | 0%
O=C(Cn1cc(C(=O)c2ccco2)c2ccccc21)Nc1ccc(Br)cc1 | ? | ? | 0% | -16%

Compound activity as filed in PubChem BioAssay.
